Consider 40 molecules from the supplement of paper PMC9023506.

Where a name gives a salt, the structure may show the parent alone.

For this test, the system named is Danio rerio larvae (5 dpf). The test can be described thus: optomotor response to green moving lines, difference vs DMSO (percentage points (treated minus DMSO)); higher = more of the behaviour than the DMSO vehicle control. Conditions: 10 µM; exposure time: 3 h pre-incubation + 3 h imaging. Here is the method: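 5-dpf wild-type zebrafish larvae were imaged in 96-well plates. They were treated with 190 Tocris FDA-approved drugs at 10 µM (1 µl/ml DMSO) for 3 h before and 3 h during imaging at 28.5 °C, 48 larvae per drug. Automated image analysis gave % time moving and optomotor responses. Values are drug group mean minus DMSO vehicle mean (n=844), in percentage points, for 10 behaviours.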
As for `NS(=O)(=O)c1cc(C(=O)O)c(NCc2ccco2)cc1Cl` [Furosemide], the “optomotor response to green moving lines” value was -6.99.
Next, `CN(CCOc1ccc(NS(C)(=O)=O)cc1)CCc1ccc(NS(C)(=O)=O)cc1` [Dofetilide]: 0.112; `CC[C@H](C)C(=O)O[C@H]1C[C@@H](C)C=C2C=C[C@H](C)[C@H](CC[C@@H]3C[C@@H](O)CC(=O)O3)[C@H]21` [Lovastatin]: -3.13.
On to `Clc1ccccc1C(c1ccccc1)(c1ccccc1)n1ccnc1` [Clotrimazole], for which the “optomotor response to green moving lines” value was -19.6.
Next, `C=C1[C@H](CO)[C@@H](O)C[C@@H]1n1cnc2c(=O)[nH]c(N)nc21` [Entecavir]: 0.498.
Next, `Nc1ccn([C@@H]2O[C@H](CO)[C@@H](O)C2(F)F)c(=O)n1` [Gemcitabine hydrochloride]: 0.29.
Next, `CCOC(=O)C1=C(COCCN)NC(C)=C(C(=O)OC)C1c1ccccc1Cl` (stereo not given) [Amlodipine besylate]: -4.86; `CCOc1nc2cccc(C(=O)O)c2n1Cc1ccc(-c2ccccc2-c2nnn[nH]2)cc1` [Candesartan]: 0.689; `CC(C)N(CCCCOCC(=O)NS(C)(=O)=O)c1cnc(-c2ccccc2)c(-c2ccccc2)n1` [Selexipag]: -4.69.
For `COc1ccccc1OCCNCC(O)COc1cccc2[nH]c3ccccc3c12` (stereo not given) [Carvedilol], the “optomotor response to green moving lines” value is -14.2.
Next, `O=C1CCc2ccc(OCCCCN3CCN(c4cccc(Cl)c4Cl)CC3)cc2N1` [Aripiprazole]: -2.87; `CC#C[C@]1(O)CC[C@H]2[C@@H]3CCC4=CC(=O)CCC4=C3[C@@H](c3ccc(N(C)C)cc3)C[C@@]21C` [Mifepristone]: 11.
Next, `CCOc1nc2cccc(C(=O)O)c2n1Cc1ccc(-c2ccccc2-c2noc(=O)[nH]2)cc1` [Azilsartan]: -0.791.
Next, `O=C(O[C@@H]1C[C@@H]2C[C@H]3C[C@H](C1)N2CC3=O)c1c[nH]c2ccccc12` [Dolasetron mesylate]: -11.6; `CCCCCCCN(CC)CCCC(O)c1ccc(NS(C)(=O)=O)cc1` (stereo not given) [Ibutilide hemifumarate]: 4.88; `CNS(=O)(=O)Cc1ccc2[nH]cc(CCN(C)C)c2c1` [Sumatriptan succinate]: 3.74.
Turning to `Cc1cc(C2CCCCC2)n(O)c(=O)c1` [Ciclopirox], the “optomotor response to green moving lines” value is -5.97.
As for `OCc1cc(C(O)CNCCCCCCOCCCCc2ccccc2)ccc1O` (stereo not given) [Salmeterol xinafoate], the figure is -6.89.
As for `CC(=O)Oc1ccccc1C(=O)O` [Aspirin], the figure is -12.5; as for `CN1CC[C@@H](NC(=O)Nc2ccc(C#N)cc2)C[C@@H]1c1nc2ccccc2[nH]1`, -5.63.
As for `O=C(O)c1cc(/N=N/c2ccc(S(=O)(=O)Nc3ccccn3)cc2)ccc1O` [Sulfasalazine], the figure is 0.416; as for `C[C@]12CCC(=O)C=C1CC[C@@H]1[C@@H]2[C@@H](O)C[C@@]2(C)[C@H]1CC[C@]2(O)C(=O)CO` [Hydrocortisone], 10.5; as for `CS(=O)(=O)CCNCc1ccc(-c2ccc3ncnc(Nc4ccc(OCc5cccc(F)c5)c(Cl)c4)c3c2)o1` [Lapatinib], 0.954.
As to `Clc1ccc2nsnc2c1NC1=NCCN1` [Tizanidine hydrochloride], the “optomotor response to green moving lines” value is -0.817.
As to `CC(C)(C(=O)c1cccnc1)c1cccnc1` [Metyrapone], the “optomotor response to green moving lines” value was -5.18.
Next, `CCOC(=O)c1ncn2c1CN(C)C(=O)c1cc(F)ccc1-2` [Flumazenil]: 15; `CN(C)CCc1c[nH]c2ccc(Cn3cncn3)cc12` [Rizatriptan benzoate]: 3.24; `Cc1ccc(N(CC2=NCCN2)c2cccc(O)c2)cc1` [Phentolamine Mesylate]: 5.31.
In the case of `COc1cccc2c1C(=O)c1c(O)c3c(c(O)c1C2=O)C[C@@](O)(C(=O)CO)C[C@@H]3O[C@H]1C[C@H](N)[C@H](O)[C@H](C)O1` [Doxorubicin hydrochloride], the “optomotor response to green moving lines” value is -8.47.
As for `CC(=O)S[C@@H]1CC2=CC(=O)CC[C@]2(C)[C@H]2CC[C@@]3(C)[C@@H](CC[C@@]34CCC(=O)O4)[C@H]12` [Spironolactone], the figure is 3.9; as for `C[C@@H](O[C@H]1OCCN(Cc2n[nH]c(=O)[nH]2)[C@H]1c1ccc(F)cc1)c1cc(C(F)(F)F)cc(C(F)(F)F)c1` [Aprepitant], 4.81; as for `CCCC1O[C@@H]2C[C@H]3[C@@H]4CCC5=CC(=O)C=C[C@]5(C)[C@H]4[C@@H](O)C[C@]3(C)[C@]2(C(=O)CO)O1` (stereo not given in full) [Budesonide], 0.891.
Next, `CN/C(=N\CCSCc1nc[nH]c1C)NC#N` [Cimetidine]: 5.06; `OC(c1cc(C(F)(F)F)nc2c(C(F)(F)F)cccc12)C1CCCCN1` (stereo not given) [Mefloquine hydrochloride]: -0.307; `CN1CC2c3ccccc3Oc3ccc(Cl)cc3C2C1` (stereo not given) [Asenapine maleate]: -9.85.
As for `CC1CNc2c(cccc2S(=O)(=O)N[C@@H](CCCNC(=N)N)C(=O)N2CC[C@@H](C)C[C@@H]2C(=O)O)C1` (stereo not given in full) [Argatroban], the figure is -1.18; as for `CN(CCOc1ccc(CC2SC(=O)NC2=O)cc1)c1ccccn1` (stereo not given) [Rosiglitazone], 1.76.
For the molecule `CC1(C)O[C@@H]2[C@@H](CO[C@@]3(COS(N)(=O)=O)OC(C)(C)O[C@@H]23)O1` [Topiramate], the “optomotor response to green moving lines” value is -1.84.
Next, `Clc1ccc(COC(Cn2ccnc2)c2ccc(Cl)cc2Cl)c(Cl)c1` (stereo not given) [Miconazole nitrate]: -5.21.
Next, `COc1cc2nc(N3CCN(C(=O)C4COc5ccccc5O4)CC3)nc(N)c2cc1OC` (stereo not given) [Doxazosin mesylate]: -8.3.
